Measurements as given in the supplement of paper PMC6555819.

Columns and labels:
Test in all cases: PBM binding z-score (relative to random genomic background probes); higher = stronger binding; sequences stand for … in GC…GCGATTGACAGCGTAGAATGAAGG
[1] = tested on: FXR:RXRa (NR concentration 270 nM, RXRa partner concentration 90 nM)
Procedure, shortened: (§1)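 Ligand-free nuclear receptor dimers were applied to custom Agilent 4×180K protein-binding microarrays whose double-stranded probes carried direct-repeat seeds, single-nucleotide variants, half-site ablations and random human genomic background sequences in 34-nt variable regions. Incubation lasted 1 h. Binding z-scores were computed against the random background probes from regression-normalized fluorescence.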

[2] = tested on: LXRa:RXRa (NR concentration 270 nM, RXRa partner concentration 90 nM)
Procedure, shortened: as §1

[3] = tested on: LXRa homodimer (NR concentration 270 nM)
Procedure, shortened: as §1

[4] = tested on: LXRb:RXRa (NR concentration 270 nM, RXRa partner concentration 90 nM)
Procedure, shortened: as §1

[5] = tested on: LXRb homodimer (NR concentration 270 nM)
Procedure, shortened: as §1

[6] = tested on: PPARa:RXRa (NR concentration 270 nM, RXRa partner concentration 90 nM)
Procedure, shortened: as §1

[7] = tested on: PPARg:RXRa (NR concentration 180 nM, RXRa partner concentration 90 nM)
Procedure, shortened: as §1

[8] = tested on: PPARg:RXRa 270nM:90nM, anti-RXR (NR concentration 270 nM, RXRa partner concentration 90 nM)
Procedure, shortened: as §1

[9] = tested on: PPARg:RXRa 30nM:10nM, anti-RXR (NR concentration 30 nM, RXRa partner concentration 10 nM)
Procedure, shortened: as §1

[10] = tested on: PPARg:RXRa 90nM:30nM, anti-RXR (NR concentration 90 nM, RXRa partner concentration 30 nM)
Procedure, shortened: as §1

[11] = tested on: PPARg:RXRa DBDmut IVT, anti-RXR (DBD mutation: RXRa K156A/R161A, NR concentration 270 nM, RXRa partner concentration 90 nM)
Procedure, shortened: as §1

[12] = tested on: PPARg:RXRa IVT, anti-PPARg (NR concentration 270 nM, RXRa partner concentration 90 nM)
Procedure, shortened: as §1

[13] = tested on: PPARg DBDmut:RXRa IVT, anti-PPARg (DBD mutation: PPARg1 K132A/R137A, NR concentration 270 nM, RXRa partner concentration 90 nM)
Procedure, shortened: as §1

[14] = tested on: PPARg DBDmut IVT, anti-PPARg (DBD mutation: PPARg1 K132A/R137A, NR concentration 270 nM)
Procedure, shortened: as §1

[15] = tested on: PPARg homodimer (NR concentration 180 nM)
Procedure, shortened: as §1

[16] = tested on: PXR:RXRa (NR concentration 270 nM, RXRa partner concentration 90 nM)
Procedure, shortened: as §1

[17] = tested on: PXR homodimer (NR concentration 270 nM)
Procedure, shortened: as §1

[18] = tested on: RARa:RXR (NR concentration 270 nM, RXRa partner concentration 90 nM)
Procedure, shortened: as §1

[19] = tested on: RARa homodimer (NR concentration 270 nM)
Procedure, shortened: as §1

[20] = tested on: RARb:RXRa (NR concentration 270 nM, RXRa partner concentration 90 nM)
Procedure, shortened: as §1

Sequence | PBM binding z-score [1] | PBM binding z-score [2] | PBM binding z-score [3] | PBM binding z-score [4] | PBM binding z-score [5] | PBM binding z-score [6] | PBM binding z-score [7] | PBM binding z-score [8] | PBM binding z-score [9] | PBM binding z-score [10] | PBM binding z-score [11] | PBM binding z-score [12] | PBM binding z-score [13] | PBM binding z-score [14] | PBM binding z-score [15] | PBM binding z-score [16] | PBM binding z-score [17] | PBM binding z-score [18] | PBM binding z-score [19] | PBM binding z-score [20]
ATCTCAAGGTAACAAGTTCAGTGAAAGAGAGGAC | 1.2 | 1.29 | 0.665 | 0.971 | 0.9 | 1.4 | 0.619 | 1.08 | 0.731 | 1.03 | 0.525 | 1.3 | 1.3 | 1.1 | 1.41 | 1.88 | 2.27 | 1.33 | 1.14 | 2.08
CCGACTGGGGCAGAAAGGTTACTATACCATCCGG | -0.369 | -0.0108 | -0.29 | 0.722 | -1.04 | 1.5 | 1.63 | 2.14 | 0.485 | 1.52 | 2.21 | 1.68 | -0.665 | -1.26 | 0.373 | 0.533 | -0.207 | 1.18 | -0.156 | 1.53
GCTAGCAGGACATTTGGGTCACTCAATGACGGGC | 0.0183 | -0.0744 | -0.248 | -0.0431 | -0.72 | 1.31 | 0.997 | 0.479 | -0.424 | -0.0664 | 1.29 | 2.12 | -1.17 | -1.5 | -0.156 | 0.607 | 0.862 | 0.611 | -0.875 | 1.16
TTAATGAGGTTATAAGATCAGGGAACGTTGCAAA | 1.87 | 1.75 | 0.416 | 1.58 | 0.291 | 3.04 | 1.96 | 2.7 | 1.97 | 2.32 | 2.84 | 2.61 | 1.48 | 1.53 | 0.917 | 1.11 | 0.494 | 1.66 | 1.23 | 1.27
CGAACTAGGGCATGAGTTGATAGCAAATGCCGAT | -0.0776 | -0.357 | -0.246 | -0.279 | -0.828 | 2.34 | 4.14 | 4.13 | 2.03 | 3.43 | 7.01 | 6.1 | 1.05 | 0.0296 | -0.00514 | -0.191 | -0.257 | 0.155 | -0.133 | 1.12
GCTAGTTAGTCAGTAAAAGGTCACACACCGGTCG | 3.12 | 4.12 | 4.46 | 3.91 | 0.32 | 4.56 | 3.96 | 5.48 | 3.89 | 5.04 | 0.245 | 2.45 | 0.12 | 0.0734 | 3.34 | 4.72 | 0.761 | 4.98 | 2.21 | 3.96
CCTACTGGGCCATTCAGAGGTCATTGCTCATATG | 2.76 | 4.37 | 6.67 | 3.6 | 0.398 | 3.57 | 1.99 | 2.92 | 0.777 | 2.16 | 4.61 | 4.29 | -0.1 | -0.505 | 1.87 | 4.7 | 2.5 | 4.24 | 0.689 | 3.01
ACTATTAGTTGACTTAGGTCAACCGATACGACGC | 1.69 | 2.25 | 1.71 | 2.39 | 1.28 | 2.29 | 1.35 | 1.35 | 0.53 | 0.993 | 0.95 | 1.72 | 1.38 | 1.44 | 2.81 | 2.2 | 1.29 | 2.59 | 1.55 | 2.73
CCTACTGGGCCAAACGTCATTGATTCCAATGCTC | -0.411 | -0.228 | -0.236 | -0.0474 | -0.218 | 2.31 | 4.96 | 6.47 | 5.56 | 6.79 | 6.22 | 3.97 | -0.542 | -0.413 | 0.259 | -0.508 | -0.633 | 0.0892 | -0.153 | 0.179
ACTATTACTTGAGACGAGGGCAACCGATAGGTTG | 0.529 | 0.528 | 0.422 | 0.481 | 1.02 | 0.44 | 0.912 | 0.46 | 0.448 | 0.266 | 0.899 | 1.15 | 0.818 | 1.3 | 1.24 | 0.601 | 0.904 | 0.426 | 1.54 | 1.3
GCTTGTAGATCAAGGTTAGGAAAGACTAAGCTAA | -0.51 | -0.347 | -0.468 | -0.37 | -0.511 | 0.626 | 0.0578 | 0.548 | -0.199 | 0.557 | 1.45 | 0.637 | -0.619 | 0.0428 | -0.189 | -0.276 | -0.422 | -0.0199 | -0.3 | 0.336
GCAGACAGTTGAAACGCAGGTAACTCAGGGTGGC | -0.0356 | -0.382 | -0.506 | -0.476 | -0.589 | -0.162 | 0.287 | -0.573 | -0.78 | -0.65 | -0.661 | -0.74 | -1.02 | -0.586 | -0.714 | -0.372 | -0.779 | 0.0801 | -0.512 | -0.0972
GATACAGGGTCAGCTAGATGCCAGAGTATGGAAA | 5.08 | 2.66 | -0.125 | 2.53 | -0.514 | 4.79 | 4.08 | 3.48 | 0.884 | 2.4 | 1.35 | 2.42 | 0.251 | 0.266 | 3.16 | 2.14 | -0.221 | 3.4 | 0.348 | 3.98
TCATATAGGTAAATGCTAGGTTAAAGTCCGATCT | 1.18 | 1.82 | 1.14 | 1.05 | 0.0487 | 1.7 | 0.987 | 2.22 | 3.48 | 2.87 | 3.88 | 2.47 | 1.36 | 1.02 | 1.14 | 0.98 | 0.768 | 1.29 | 1.88 | 0.735
